Laboratory results published in PubChem BioAssay (NCI).
About 83,000 compounds went through this panel and 20% of them were active in at least one assay; those are over-represented in the sample as a whole.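 Method: cells in 96-well plates; compound added at one concentration; 48 h incubation; percent growth measured; values under 10 scored active.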 Calls of active or inactive are those of the source.

Key:
Test in all cases: NCI-60 one-dose screen, 48 h (100 = growth as untreated, 0 = no growth, -100 = all killed)
Settings in all cases: 10 µM unless noted
T-47D breast = tested on: T-47D breast
BT-549 breast = tested on: BT-549 breast
MDA-MB-435 melanoma = tested on: MDA-MB-435 melanoma
SW-620 colon = tested on: SW-620 colon
MCF7 breast = tested on: MCF7 breast
HCT-116 colon = tested on: HCT-116 colon
HCC-2998 colon = tested on: HCC-2998 colon
KM12 colon = tested on: KM12 colon

Measured: growth

CCNC(=O)Oc1ccc(/C(=C(/C)Cc2ccc(OC)cc2)c2ccc(OCCN3CCCCCC3)cc2)cc1
inactive: T-47D breast 35.9% | BT-549 breast 89.1% | MDA-MB-435 melanoma 81.6% | SW-620 colon 70.7% | MCF7 breast 22.2% | HCT-116 colon 56.3% | HCC-2998 colon 63.3% | KM12 colon 53.9%

COc1cccc2c(N=NC(=O)c3ccc(S(N)(=O)=O)cc3)c(O)[nH]c12
inactive: T-47D breast 92.9% | BT-549 breast 94.3% | MDA-MB-435 melanoma 100% | SW-620 colon 94.8% | MCF7 breast 91.1% | HCT-116 colon 99.4% | HCC-2998 colon 113% | KM12 colon 101%

COc1ccc(C2CC(c3ccc4c(c3)OCO4)=Nc3c(N)ncnc3N2)cc1 (stereo not drawn)
inactive: T-47D breast 84.9% | BT-549 breast 118% | MDA-MB-435 melanoma 105% | SW-620 colon 95.9% | MCF7 breast 90.6% | HCT-116 colon 98.5% | HCC-2998 colon 92.4% | KM12 colon 100%

CC(=O)N(Cc1ccccc1)c1nc2ccc(O)c(CN(C)C)c2s1
inactive: T-47D breast 85.2% | BT-549 breast 96.6% | MDA-MB-435 melanoma 99.7% | SW-620 colon 94.7% | MCF7 breast 87.8% | HCT-116 colon 102% | HCC-2998 colon 105% | KM12 colon 102%

COc1cc2c(c(OC)c1OC)C(=O)N[C@@H]1[C@@H](O)[C@@H](O)[C@H](O)C[C@@H]21
inactive: T-47D breast 100% | BT-549 breast 110% | MDA-MB-435 melanoma 110% | SW-620 colon 109% | MCF7 breast 96.1% | HCT-116 colon 98.9% | HCC-2998 colon 101% | KM12 colon 108%

COc1cc(-c2nc3ccc(C)cc3[nH]2)ccc1OCC(=O)N=Nc1c(O)[nH]c2ccc(Cl)cc12
active: T-47D breast -43.2% | MDA-MB-435 melanoma -2.5% | SW-620 colon -58.9% | MCF7 breast -64.9% | HCT-116 colon -34.9% | HCC-2998 colon -32.5% | KM12 colon -40.1%
inactive: BT-549 breast 68.5%

CCN(CC)CCOc1nc2c3ccc(Cl)cc3nn2c2ccccc12
inactive: T-47D breast 53.4% | BT-549 breast 70.3% | MDA-MB-435 melanoma 36.3% | SW-620 colon 19.7% | HCC-2998 colon 15.4% | KM12 colon 43.1%
active: MCF7 breast 2.07% | HCT-116 colon 5.87%

N=C(N)c1ccc(-c2ccc(-c3ccc(Cl)cc3Cl)s2)cc1F
active: MDA-MB-435 melanoma -79.9% | SW-620 colon -64% | MCF7 breast -65.8% | HCT-116 colon -36.6% | HCC-2998 colon -81.7% | KM12 colon -86.3%
inactive: T-47D breast 14.8% | BT-549 breast 84.8%

CCOC(=O)c1c(C)nn(CC(O)c2ccccc2)c1NC(=O)Nc1cccc(F)c1 (stereo not drawn)
inactive: T-47D breast 81.8% | BT-549 breast 96.4% | MDA-MB-435 melanoma 86.8% | SW-620 colon 82.7% | MCF7 breast 81.4% | HCT-116 colon 84% | HCC-2998 colon 94.6% | KM12 colon 82.9%

Cn1cccc1/C=C1\C(=O)Nc2ccccc21
inactive: T-47D breast 18.2% | BT-549 breast 89.6% | MDA-MB-435 melanoma 103% | SW-620 colon 99.5% | MCF7 breast 12.3% | HCT-116 colon 102% | HCC-2998 colon 48.8% | KM12 colon 21.8%

O=[N+]([O-])/C(=C\c1ccco1)c1ccccc1Cl
inactive: T-47D breast 36.6% | MDA-MB-435 melanoma 75.6% | SW-620 colon 84.1% | MCF7 breast 38.4% | HCT-116 colon 11.8% | HCC-2998 colon 94.9% | KM12 colon 89.5%
active: BT-549 breast 9.05%

Cc1cc2oc(=O)cc(CP(=O)(O)O)c2cc1O
inactive: T-47D breast 98.8% | BT-549 breast 105% | MDA-MB-435 melanoma 99.9% | SW-620 colon 91.3% | MCF7 breast 88.9% | HCT-116 colon 100% | HCC-2998 colon 103% | KM12 colon 102%

C=CC(=O)N1CCN(c2ccc3cccc(NC(=O)c4cnc(C)cn4)c3n2)CC1
inactive: T-47D breast 28.2% | BT-549 breast 34.3% | MDA-MB-435 melanoma 33.1% | SW-620 colon 48.7% | MCF7 breast 48.2% | HCT-116 colon 27.4% | HCC-2998 colon 72.4% | KM12 colon 23%

C/C(=C(/c1ccc(Cl)cc1)c1ccc(OCCCN(C)C)cc1)c1ccc(Cl)cc1
inactive: T-47D breast 69.1% | BT-549 breast 111% | MDA-MB-435 melanoma 92.6% | SW-620 colon 64% | MCF7 breast 34.3% | HCT-116 colon 52.4% | HCC-2998 colon 101% | KM12 colon 79.9%

OC(c1ccccc1)(c1ccccc1)c1ccccc1-c1ccccc1
inactive: T-47D breast 69.8% | BT-549 breast 104% | MDA-MB-435 melanoma 108% | SW-620 colon 82.4% | MCF7 breast 83.5% | HCT-116 colon 72.1% | HCC-2998 colon 88.5% | KM12 colon 93.6%

COc1ccc(C(c2cc(OC)c(OC)c(OC)c2)N2CCCC2)cc1 (stereo not drawn)
active: MDA-MB-435 melanoma -21.8%
inactive: T-47D breast 89.8% | BT-549 breast 81.6% | SW-620 colon 47.8% | MCF7 breast 64.1% | HCT-116 colon 62.3% | HCC-2998 colon 89.1% | KM12 colon 43.9%

CCC/C(=N\NC(N)=O)C(OC)OC
inactive: T-47D breast 114% | BT-549 breast 110% | MDA-MB-435 melanoma 110% | SW-620 colon 110% | MCF7 breast 90.8% | HCT-116 colon 102% | HCC-2998 colon 99.3% | KM12 colon 97.7%

CN1CCN(CCOc2ccc(-c3cnc4c(-c5ccc(C(F)(F)F)cc5)cnn4c3)cc2)CC1
active: SW-620 colon -63.1% | HCT-116 colon -55.3% | KM12 colon -28.1%
inactive: T-47D breast 27.1% | BT-549 breast 47.8% | MDA-MB-435 melanoma 11.8% | MCF7 breast 10.3% | HCC-2998 colon 33.1%

Cc1cc(C(=O)Nc2cc(Nc3ncccc3-c3ncnc4nc[nH]c34)ccc2F)cc(C(F)(F)F)c1
inactive: T-47D breast 64.8% | BT-549 breast 91.3% | MDA-MB-435 melanoma 26.2% | SW-620 colon 33.9% | MCF7 breast 66.9% | HCT-116 colon 19.1% | HCC-2998 colon 30.6% | KM12 colon 49.5%

CC1(C)C2CC=C(/C=N/NC(=O)C3CCC(=O)N3)C1C2 (stereo not drawn)
inactive: T-47D breast 107% | BT-549 breast 105% | MDA-MB-435 melanoma 106% | SW-620 colon 104% | MCF7 breast 99.1% | HCT-116 colon 108% | HCC-2998 colon 119% | KM12 colon 106%

CCNC(=O)Oc1ccc(/C(=C(/C)Cc2ccc(OC)cc2)c2ccc(OCCN3CCCC3)cc2)cc1
inactive: T-47D breast 42.7% | BT-549 breast 85.9% | MDA-MB-435 melanoma 61.2% | SW-620 colon 81.4% | MCF7 breast 29% | HCT-116 colon 44% | HCC-2998 colon 71.2% | KM12 colon 71.5%

O=C(CCl)Nc1ccc2c(Nc3cc(O)ccc3Cl)ncnc2c1
active: T-47D breast -52.4% | BT-549 breast -78.5% | MDA-MB-435 melanoma -69.4% | SW-620 colon -60.6% | MCF7 breast -57.9% | HCT-116 colon -74.5% | HCC-2998 colon -3.99% | KM12 colon -64.7%

COC(=O)Cc1nc(C#N)c(N(C)C)o1
inactive: T-47D breast 89.6% | BT-549 breast 92.6% | MDA-MB-435 melanoma 103% | SW-620 colon 95.9% | MCF7 breast 94.9% | HCT-116 colon 97.1% | HCC-2998 colon 103% | KM12 colon 94.7%

COC(=O)C1=C(C(=O)Nc2cccnc2)C2OC1(C(Cc1ccccc1)Oc1ccccc1)C1OC21 (stereo not drawn)
inactive: BT-549 breast 61.5% | MDA-MB-435 melanoma 77.8% | MCF7 breast 24.9% | HCC-2998 colon 105% | KM12 colon 96.8%
active: T-47D breast -46.7% | SW-620 colon -64.9% | HCT-116 colon -46.3%

O=C(/C=C/c1ccc(Br)cc1)c1ccc(-n2cc(CN3CCN(c4cc5c(cc4F)c(=O)c(C(=O)O)cn5C4CC4)CC3)nn2)cc1
active: HCT-116 colon 7.82%
inactive: T-47D breast 80% | BT-549 breast 81.3% | MDA-MB-435 melanoma 86.6% | SW-620 colon 95.5% | MCF7 breast 64.8% | HCC-2998 colon 98.5% | KM12 colon 88.8%

CCOC(=O)c1c(C)nc2ccccc2c1/C=C/c1ccc(OC)cc1
inactive: T-47D breast 22.2% | BT-549 breast 53.3% | MDA-MB-435 melanoma 61.7% | SW-620 colon 85.1% | MCF7 breast 63.9% | HCT-116 colon 55.7% | HCC-2998 colon 77.8% | KM12 colon 70.7%

O=C(Nc1ccc(F)cc1)Nc1ccccc1CNc1nc(Nc2ccc(OCCN3CCCC3)cc2)ncc1Cl
inactive: T-47D breast 100% | BT-549 breast 84.9% | MDA-MB-435 melanoma 16.3% | SW-620 colon 27.8% | MCF7 breast 32.5% | HCT-116 colon 21.8% | HCC-2998 colon 48.6% | KM12 colon 49.6%

COC(=O)/C(CCC=C(C)C)=C1\[C@@H](OC(C)=O)C[C@@]2(C)[C@H]1CC(=O)[C@H]1[C@@]3(C)CCC(N4CCCC4)[C@@H](C)[C@@H]3CC[C@@]12C (stereo partly drawn)
inactive: T-47D breast 94.9% | BT-549 breast 92.5% | MDA-MB-435 melanoma 97.5% | SW-620 colon 103% | MCF7 breast 74.6% | HCT-116 colon 84.9% | HCC-2998 colon 114% | KM12 colon 105%

CCOC(=O)c1c2c(n3ccccc13)C(=O)c1ncccc1C2=O
active: MCF7 breast 5.14% | HCT-116 colon 0.586%
inactive: T-47D breast 41.8% | BT-549 breast 31.6% | MDA-MB-435 melanoma 39.8% | SW-620 colon 21.9% | HCC-2998 colon 38.2% | KM12 colon 24.1%

O=c1[nH]c(-c2ccc(Cl)cc2)cn1-c1ccc(-n2cc(-c3ccc(Cl)cc3)[nH]c2=O)cc1
inactive: T-47D breast 89.1% | BT-549 breast 110% | MDA-MB-435 melanoma 98.8% | SW-620 colon 102% | MCF7 breast 99.8% | HCT-116 colon 101% | HCC-2998 colon 106% | KM12 colon 106%

COc1cc2c(/C=C3\C(=O)Nc4ccccc43)c(C(=O)O)[nH]c2cc1C
inactive: T-47D breast 113% | BT-549 breast 102% | MDA-MB-435 melanoma 105% | SW-620 colon 120% | MCF7 breast 72% | HCT-116 colon 96.5% | HCC-2998 colon 103% | KM12 colon 99.8%
